Assay results taken from PubChem BioAssay AID900 (National Center for Advancing Translational Sciences (NCATS), 2007).
Several values for one entry are separate records, joined by “and”; a condition that tells them apart may be missing. Equal values may be shown once. Among all 75,000 compounds or so, about 20 (0.03%) were called active. Roughly 1% stayed inconclusive and do not appear here. The call rests on the fitted dose curve; in most records, active means well fitted inhibition curve with a large enough effect; inconclusive means small, poorly fitted or top-dose-only effect; inactive means flat fitted curve, though single readings scatter. The list is a sample of the results. Square brackets hold non-standard residues; d marks the D form. Side chains are listed from the residue outwards. Peptide text beside a SMILES is read from it. * marks the point of attachment. X1 = CCC(C)C(N)C1=NC(C(=O)*)CS1; Orn = NCCC[CH](N)C(=O)O

What follows are compounds tested against Caspase-1 (Homo sapiens) (UniProt P29466) (assay: qHTS Assay for Allosteric/Competitive Inhibitors of Caspase-1). Details: Caspase-1 enzyme, Ac-WEHD-AFC fluorogenic rate; series mostly up to 57.5 µM.
Source text: NIH Molecular Libraries Screening Centers Network [MLSCN]
NIH Chemical Genomics Center [NCGC]
PI Name: Dr. James Wells,
Dr. Enrique Perez-Paya, Dr.Janice Williams, Dr. Dennis Wolan, a person
The caspases (Cysteine Aspartyl Protease) comprise a related family of 14 dimeric proteases that are critical mediators of apoptosis (programmed cell death) and inflammation. The caspases represent an important class of drug targets for stroke, ischemia, cancer and inflammatory diseases. […] One goal of this project was to identify compounds that act as allosteric inhibitors via stabilizing the procaspase form of the enzyme. Previous work in Well's laboratory has shown that such allosteric inhibitors can be identified and these act by binding at the dimer interface of enzyme (Hardy, Lam et al., 2004).
The biochemical assay was configured using purified caspase 1 at a high enzyme concentration to promote formation of the homodimers and thus facilitate the identification of allosteric inhibitors. The overall goal was to identify reversible inhibitors with better drug-like properties than the currently available set of aspartyl-containing peptidomimetics that covalently bind the active site. Caspase 1 was assayed using the profluorescent substrate Ac-WEHD-AFC. After initiation of the assay with substrate the plates were rapidly read using an automated robotic system (Kalypsys, Inc.) to maintain consistent timing. A kinetic mode of detection was used where the initial rate was collected (estimated final product formation was ~10%). Compounds were screened as a concentration-titration series that ranged from 57 uM to 0.7 nM. Below is the protocol used for caspase 1.
NCGC Assay Protocol Summary:
Caspase 1 was prepared in buffer (50 mM HEPES pH 7.5, 50 mM KCl, 200 mM NaCl, 10 mM DTT, 0.1% CHAPS) at a concentration of 66.6 nM and 3 uL was dispensed to all wells using black solid Kalypsys 1536-well plates. 20 nL of DMSO containing compounds was added using a pin-tool (Kalypsys Inc.) to columns 5-48. Then 20 nL of DMSO solution from a control plate was added to columns 1-4. Controls were: Column 1, 16 point titration with each concentration in duplicate (1:1 dilutions in DMSO; final starting concentration was 57 uM) of the caspase 1 inhibitor Ac-WEHD-CHO (Alexis Biochemicals); Column 2, a 16 point titration with each concentration in duplicate of the free AFC fluorophore prepared in DMSO (Alexis Biochemicals), final starting was 40 uM; Column 3 neutral (DMSO only) control; Column 4: DMSO alone, to serve as a negative control (no substrate was added). Then 1 uL of 20 uM the substrate Ac-WEHD-AFC (Alexis Biochemicals) prepared in the same buffer was dispensed to all wells except columns 2 and 4 and the plates were immediately transferred (< 1 min) to the Viewlux. The plates were then exposed using 405 nm excitation/520 nm emission filters for 4 sec and read at 20 sec intervals for 3 min. Final enzyme concentration was 50 nM and the final substrate concentration was 5 uM.
Concentration-response curves were fitted to the data calculated from slope of the linear regression of fluorescent intensity versus time (the rate). The concentration-effect curves were then classified based on curve quality (r2), response magnitude and degree of measured activity. […] Inconclusive compounds had appreciable concentration-dependent effects on both the measured rate and the interpolated basal fluorescence intensity at the start of the reaction but where the basal fluorescent intensity was marginal (e.g. < 10-fold). Inconclusive compounds also encompass highly fluorescent compounds (>100-fold increases in fluorescent intensities values relative to controls) where artificial concentration-dependent decreases in the rate occurred at high compound concentrations due to fluorescent interferences.
Keywords: Caspase 1, proteases, profluorescent, MLSMR, MLSCN, NIH Roadmap, qHTS, NCGC
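Further: plate controls were vehicle for no effect and no substrate for full effect.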

Activity change, negative = inhibition, inactive:
COC(=O)[C@@H]1CC[C@H](C)[C@@H](c2ccc(C)cc2)N1C(=O)c1ccc(/C=N\O[C@@H](C)c2cn([C@H](CO)Cc3ccccc3)nn2)cc1 -0.293% [at 11.5 µM] and 3.03% [at 11.5 µM]
CO[C@H]1COC(=O)[C@@H](OCc2ccccc2)/C=C\[C@H](C)[C@@H](OC)COC(=O)[C@H](OCc2ccccc2)/C=C\[C@@H]1C -1.1% [at 11.5 µM]
CCOC(=O)N1CCN(C(=O)c2cn(C)c3ccc(S(=O)(=O)N4CCCC4)cc3c2=O)CC1
COC(=O)[C@@H]1C[C@@]2(O)[C@@H](O)[C@@H](O)[C@@H](O)C[C@H]2N1Cc1ccc(C)s1
C/C(Cl)=C\Cn1c(Nc2cccc(C)c2)nc2c1c(=O)n(C)c(=O)n2C
CC(C)[C@H]1CC[C@@H](C)C[C@H]1O
CCC(=O)Nc1nc(OC)cc(OC)n1
Nc1nc2c(nc(Cl)n2C2OC(CO)C(O)C2O)c(=O)[nH]1 (centres undefined)
CC(=O)OCC(=O)[C@@]1(O)CCC2C3CCC4=CC(=O)CC[C@@]4(C)[C@]3(F)C(O)C[C@]21C (some centres undefined)
O=c1c(O)c(-c2ccc(O)cc2)oc2ccccc12
C=CCn1c(SCc2cc(C(=O)OC)c(C)o2)nnc1-c1ccncc1
C[C@@H](c1ccccc1)N1C(=O)[C@H]2[C@H]3[C@H](O)[C@H](O)C/C(=N/OC[C@@H](O)COCc4ccco4)[C@@H]3CC[C@@H]2C1=O -0.613% [at 11.5 µM]
CCCCCCCCCCCCCCCC(=O)OC/C=C(C)/C=C/C=C(C)/C=C/C1=C(C)CCCC1(C)C
Cn1c(N)c(C(=O)COC(=O)c2cc(C(F)(F)F)nc3c(C(F)(F)F)cccc23)c(=O)n(C)c1=O
COc1cccc([C@H](O)Cn2cc(-c3ccc(CON=C(C)C)cc3)nn2)c1 -1.21% [at 11.5 µM]
CC1(C)OC2CC3C4CCC5=CC(=O)CCC5(C)C4(F)C(O)CC3(C)[C@]2(C(=O)CCl)O1 (some centres undefined)
CC(C)c1ccc(OCC(O)Cn2cnc3ccccc32)cc1 (centres undefined)
CCC(C)C(N)C1=NC(C(=O)NC(CC(C)C)C(=O)NC(CCC(=O)O)C(=O)NC(C(=O)NCCCCC2NC(=O)C(CC(N)=O)NC(=O)C(CC(=O)O)NC(=O)C(Cc3cnc[nH]3)NC(=O)C(Cc3ccccc3)NC(=O)C(C(C)CC)NC(=O)C(CCCN)NC2=O)C(C)CC)CS1 (stereo not drawn) (cyclo(DNK([Ile-Glu-Leu-X1])[Orn]IFH); configuration not given here)
COC(=O)[C@@H]1C[C@@]2(O)[C@H](O)[C@H](O)[C@H](O)C[C@H]2N1CC1CCCCC1
CCCN1[C@H](C(=O)OC)C[C@@]2(O)[C@@H](O)[C@@H](O)[C@@H](O)C[C@@H]12
CCOC(=O)N/N=C1/C[C@@H](O)[C@@H](O)[C@@H]2[C@@H]3C(=O)N(CC)C(=O)[C@H]3CC[C@H]12 0.333% [at 11.5 µM]
CSc1nnc2c(n1)OC(c1ccsc1)N(C(C)=O)c1ccccc1-2 (centres undefined)
COc1ccc(COC(=O)N/N=C2/C[C@@H](O)[C@@H](O)[C@@H]3[C@@H]4C(=O)N([C@@H](C)c5ccccc5)C(=O)[C@H]4CC[C@@H]23)cc1 -3.18% [at 11.5 µM]
C/C=C(/C)C(=O)OC1Cc2c(ccc3ccc(=O)oc23)OC1(C)C (centres undefined)
